36 compounds from PubChem BioAssay (Tox21) can be followed below.

Test [1] in a line: qHTS assay for small molecule agonists of the p53 signaling pathway (AID 651631; calls by dose curve; further: nearly all actives have a fitted effect of over 15% in size; further: potency means the concentration at half of the fitted maximal effect). Summed up:
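We treat p53RE-bla HCT-116 cells with compounds for 16 h at 37 °C, add LiveBLAzer B/G FRET substrate for 2 h at room temperature, and measure fluorescence intensity.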

Test [2] can be described thus: qHTS assay for small molecules that induce genotoxicity in human embryonic kidney cells expressing luciferase-tagged ATAD5 (AID 651632). Further: nearly all actives have a fitted effect of over 15% in size. Summed up:
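DMSO vehicle served as the control. HEK293T reporter cells, 16 hr at 37C, then 30 min Amplite at room temperature; ATAD5 induction is measured as luciferase activity.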
(In general: Quantitative high-throughput screening tests each substance at several concentrations.)

Test [3] can be described thus: qHTS assay for small molecule agonists of the p53 signaling pathway - cell viability (AID 651633; calls by dose curve; further: nearly all actives have a fitted effect of over 30% in size; further: potency means the concentration at half of the fitted maximal effect). Summed up: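 p53RE-bla cells, seeded at 4,000 per well and rested 5 h at 37 C/5% CO2, received compounds in DMSO for 16 h at 37 C. CellTiter-Glo was then added, and luminescence was read after 30 min at room temperature to gauge cytotoxicity.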
The nature of test [4]: qHTS assay for small molecules that induce genotoxicity in human embryonic kidney cells expressing luciferase-tagged ATAD5 - cell viability (AID 651634; calls by dose curve; further: nearly all actives have a fitted effect of over 25% in size; further: potency means the concentration at half of the fitted maximal effect). Summed up:
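Here HEK293T cells with the ATAD5 luciferase reporter are incubated with test compounds for 15.5 hr, and cytotoxicity is then gauged by measuring protease activity in live cells using fluorescence.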

Test [5] is described as follows: qHTS assay for small molecule disruptors of the mitochondrial membrane potential - cell viability (AID 720634; calls by dose curve; further: nearly all actives have a fitted effect of over 20% in size; further: potency means the concentration at half of the fitted maximal effect). Summed up:
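Viability of HepG2 cells is scored from ATP content by luminescence; cells are exposed to compound for 1 hr at 37 C and 5% CO2, then dosed with m-MPI dye before the CellTiter-Glo reagent.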

The nature of test [6]: qHTS assay for small molecule disruptors of the mitochondrial membrane potential (AID 720635). In a few lines: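 HepG2 cells (2,000/well) attached overnight at 37C, then took compound for 1 hr at 37C, 5% CO2. Mito-MPS dye was added for 30 min; fluorescence was read at 490/535 nm (monomers) and 540/590 nm (aggregates).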
A short description of test [7]: qHTS assay to test for compound auto fluorescence at 590 nm (red) in HepG2 cells (AID 720674). Summed up: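 Compound auto-fluorescence is scored relative to Rose Bengal sodium, measured at 540/590 nm in live HepG2 cultures after 1 hr compound contact (37 C, 5% CO2).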
Test [8] can be described thus: qHTS assay to test for compound auto fluorescence at 535 nm (green) in HepG2 cells (AID 720675).
A short description of test [9]: qHTS assay to test for compound auto fluorescence at 460 nm (blue) in HEK293 cells (AID 720678). In a few lines: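 HEK293 cells (2,000/well, medium with 10% dialyzed FBS) attached 4-5 hr, then exposed to compound overnight at 37C, 5% CO2. Blue fluorescence read at 405/460 nm, with triamterene as reference fluorophore.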
A short description of test [10]: qHTS assay to test for compound auto fluorescence at 590 nm (red) in HEK293 cells (AID 720679). In a few lines:
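HEK293 cells (2,000/well, 10% dialyzed FBS) attached 4-5 hr, then dosed with compound or DMSO and incubated overnight at 37C, 5% CO2. Red fluorescence read at 540/590 nm, Rose Bengal sodium as reference fluorophore.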

Values joined by “and” are separate entries in the source; they are usually repeats but may differ in a detail not shown here. Equal values may be shown once. Inconclusive results are not listed. More than one record can exist for a structure, and the calls need not agree. Active and inactive are the calls of the source. Unless noted, the call rests on the fitted dose curve; in most records, active means well fitted curve in the direction sought with a large enough effect in the repeat runs; inconclusive means weak or mixed curves; inactive means no such curve, though single readings can be large; an effect the other way counts as inactive or inconclusive.

On to `Cc1cc(-c2ccc(N)c(C)c2)ccc1N`, for which the Potency result in [1], in [3], in test [4], in test [5] and in test [6] was “inactive” each time. Moreover, the call in test [2], in test [7], in [8], in test [9] and in test [10] was inactive.
For `O=C(O)c1nc(Cl)ccc1Cl`, the Potency result in [1], in test [3], in test [4] and in test [5] was “inactive” throughout. Also, the call in [2], in test [7], in test [8], in test [9] and in test [10] was inactive.
Take `CC(=O)[O][Hg][c]1ccccc1`: the Potency is 596 nM (active) and 762 nM (active) and 1.22 µM (active) in [1]; 473 nM (active) and 382 nM (active) and 386 nM (active) in test [3]; 1.68 µM (active) and 606 nM (active) and 1.37 µM (active) in [4]; 5.31 µM (active) and 1.21 µM (active) and 2.43 µM (active) in test [5]. Further, the outcome in test [2], in [7], in test [8], in test [9] and in [10] was inactive.
With `CN(C)[C@@H]1C(=O)C(C(N)=O)=C(O)[C@@]2(O)C(=O)C3=C(O)c4c(O)cccc4[C@@](C)(O)[C@H]3[C@H](O)[C@@H]12`, the Potency entry in test [4] and in test [5] was “inactive” each time. Further, the call in [7], in test [8], in [9] and in test [10] was inactive.
Regarding `CCCC[N+]1(C)CCCCC1`, the compound was called inactive in [2], in test [7], in test [8], in test [9] and in test [10]. In addition, the Potency result in [3], in [4] and in test [5] was “inactive” throughout.
As to `O=S(=O)(O)O`, the Potency entry in test [4], in test [5] and in [6] was “inactive” each time. Besides, the outcome in [7], in [8], in test [9] and in test [10] was inactive.
Regarding `CC(Cl)(Cl)C(=O)O`, the result in [2], in [7], in [8], in test [9] and in [10] was inactive. Besides, the Potency result in [4] and in test [5] was “inactive” in each case.
With `O=C(O)CCl`, the Potency entry in test [3], in test [4], in [5] and in test [6] was “inactive” each time. For the same compound, the result in [7], in test [8], in [9] and in [10] was inactive.
In the case of `CCCC[n+]1ccc(C)cc1`, the compound was classed as inactive in test [2], in test [7], in [8], in [9] and in test [10]. Further, the Potency entry in [3] and in test [4] was “inactive” in each case. For the same compound, the Potency entry in test [5] was “inactive and 48.3 µM (active)”.
As for `Oc1cccc2cccnc12`, the Potency entry in test [4] and in [5] was “inactive” throughout. In addition, the compound was classed as inactive in test [7], in test [8], in test [9] and in test [10].
Regarding `COc1ccccc1N`, the result in [2], in test [7], in [8], in test [9] and in [10] was inactive. Moreover, the Potency result in test [3], in test [4] and in test [5] was “inactive” in each case.
Regarding `CCCCCCCCCCCC(=O)O`, the result in [2], in test [7], in [8], in test [9] and in test [10] was inactive. Besides, the Potency result in [3], in test [4] and in test [5] was “inactive” each time.
On to `CCCCCCCCCCn1cc[n+](C)c1`, for which the compound was classed as inactive in test [2], in [7], in test [8], in [9] and in test [10]. In addition, the Potency entry in test [3], in test [4] and in [5] was “inactive” each time.
Regarding `CCCCn1cc[n+](C)c1`, the Potency result in [4] and in test [5] was “inactive” in each case. In addition, the result in test [7], in test [8], in [9] and in test [10] was inactive.
As for `CCn1cc[n+](C)c1C`, the compound was classed as inactive in test [2], in test [7], in [8], in test [9] and in test [10]. The Potency result in test [3], in test [4] and in test [5] was “inactive” throughout.
For `CCCCCCCCCCCCCC[P+](CCCCCC)(CCCCCC)CCCCCC`, the result in test [2], in test [7], in [8], in test [9] and in test [10] was inactive. In addition, the Potency was 15.4 µM (active) and 19.5 µM (active) and inactive in [3]; 27.4 µM (active) and 24.5 µM (active) in test [4]; 30.8 µM (active) and 24.5 µM (active) and 1.72 µM (active) in test [5].
For the compound `CCCCCCn1cc[n+](C)c1`, the call in [2], in test [7], in [8], in test [9] and in test [10] was inactive. The Potency result in test [3], in [4] and in [5] was “inactive” each time.
`CCCC[n+]1ccccc1C`: the call in [2], in test [7], in [8], in test [9] and in test [10] was inactive. In addition, the Potency entry in [3], in test [4] and in [5] was “inactive” each time.
Take `CCCC[n+]1ccccc1`: the compound was classed as inactive in test [2], in [7], in [8], in test [9] and in [10]. Also, the Potency entry in test [3], in [4] and in test [5] was “inactive” each time.
Take `CCCCCCCCn1cc[n+](C)c1`: the compound was called inactive in test [2], in test [7], in test [8], in test [9] and in test [10]. Besides, the Potency result in test [3], in test [4] and in test [5] was “inactive” each time.
On to `O=c1[nH]c(=O)n(Cl)c(=O)n1Cl`, for which the call in test [2], in [7], in test [8], in [9] and in [10] was inactive. The Potency entry in test [4], in [5] and in test [6] was “inactive” in each case.
Turning to `CC[N+]1(C)CCCC1`, the outcome in test [2], in test [7], in test [8], in test [9] and in test [10] was inactive. For the same compound, the Potency result in test [3], in test [4] and in test [5] was “inactive” in each case.
With `O=c1nc(O)n(Cl)c(=O)n1Cl`, the outcome in [2], in test [7], in test [8], in test [9] and in test [10] was inactive. Also, the Potency entry in test [4], in [5] and in test [6] was “inactive” each time.
As to `CCCn1cc[n+](C)c1`, the call in [2], in test [7], in [8], in [9] and in test [10] was inactive. Moreover, the Potency entry in [4] and in test [5] was “inactive” in each case.
Take `CCCCCC[n+]1ccccc1`: the outcome in [2], in test [7], in test [8], in [9] and in [10] was inactive. In addition, the Potency result in [3], in test [4] and in test [5] was “inactive” each time.
In the case of `Cc1cc(Cl)ccc1N`, the compound was classed as inactive in test [2], in [7], in test [8], in test [9] and in test [10]. For the same compound, the Potency entry in [3], in test [4] and in [5] was “inactive” throughout.
On to `O=[N+]([O-])O`, for which the Potency entry in [4] is “inactive”. Besides, the compound was called inactive in test [7], in test [8], in test [9] and in test [10].
With `CC[N+](CC)(CC)CC`, the Potency result in test [3], in test [4] and in [5] was “inactive” each time. Also, the compound was called inactive in [7], in test [8], in test [9] and in test [10].
In the case of `CCCCCCCCCCCCOS(=O)(=O)O`, the compound was called inactive in test [2], in [7], in test [8], in test [9] and in [10]. Further, the Potency result in test [4] and in test [5] was “inactive” throughout.
For the compound `O=C(O)c1ccccc1O`, the Potency result in [4] is “inactive”.
For the compound `O=C(O)C(Cl)Cl`, the compound was classed as inactive in test [2], in test [7], in test [8], in test [9] and in test [10]. Besides, the Potency result in test [3], in [4] and in test [5] was “inactive” throughout.
With `CC(=O)O`, the Potency entry in test [3] and in [4] was “inactive” in each case. Further, the call in test [7], in test [8], in [9] and in test [10] was inactive.
`CCC[N+]1(C)CCCCC1`: the outcome in test [2], in test [7], in test [8], in [9] and in [10] was inactive. For the same compound, the Potency entry in test [3], in test [4] and in test [5] was “inactive” in each case.
As to `Nc1ccc(Cl)cc1`, the result in test [2], in test [7], in [8], in [9] and in test [10] was inactive. Also, the Potency entry in test [3], in [4] and in [5] was “inactive” each time.
Regarding `CCCCCCCCCCCCn1cc[n+](C)c1`, the compound was called inactive in test [2], in test [7], in test [8], in [9] and in [10]. In addition, in test [5], the Potency is 154 nM (active) and inactive.
Consider `CCCCn1cc[n+](C)c1C`, for which the result in test [2], in test [7], in [8], in test [9] and in test [10] was inactive. Besides, the Potency entry in [3], in test [4] and in test [5] was “inactive” in each case.
